Here are results for 42 sequences from paper PMC10726135, “HNF4α isoforms regulate the circadian balance between carbohydrate and lipid metabolism in the liver”.

Over roughly 18,000 sequences, “log2 normalized intensity” has its median near 0.39; the highest 2% begin near 6.6. What follows is part of a selection rich in the highest values, with near analogues and random picks from the rest.

For the experiment, the target named is T1, HNF4alpha2 (COS-7 nuclear extract) (Homo sapiens, UniProt P41235 1-474).
T1 sequence: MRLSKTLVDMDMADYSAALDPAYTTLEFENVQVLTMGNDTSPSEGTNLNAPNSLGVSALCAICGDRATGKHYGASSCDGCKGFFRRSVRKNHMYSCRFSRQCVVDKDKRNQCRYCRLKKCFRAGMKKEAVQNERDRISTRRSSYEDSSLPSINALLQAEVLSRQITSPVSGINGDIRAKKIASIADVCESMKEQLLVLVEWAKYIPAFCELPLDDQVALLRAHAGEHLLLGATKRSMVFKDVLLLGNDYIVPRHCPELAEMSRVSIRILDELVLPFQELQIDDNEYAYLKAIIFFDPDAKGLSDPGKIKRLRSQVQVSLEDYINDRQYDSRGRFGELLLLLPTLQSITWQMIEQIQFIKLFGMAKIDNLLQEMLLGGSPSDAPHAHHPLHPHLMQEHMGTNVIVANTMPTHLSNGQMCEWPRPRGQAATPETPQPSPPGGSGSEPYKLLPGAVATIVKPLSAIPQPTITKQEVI
The experiment is described as follows: protein-binding microarray; COS-7 nuclear extract on double-stranded Agilent 4x180k PBM; binding buffer, salt, pH and temperature not given in the material; high values mean tight binding. The following applies: chain copies: 2; label: 3' end of strand 1 on the slide; dsDNA, one strand shown. The method, boiled down: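 Nuclear extracts from COS-7 cells expressing a transiently transfected human HNF4α isoform were put on a custom Agilent SurePrint G3 4x180k array carrying ~44,000 double-stranded ~60-nt test sequences in quadruplicate. Imaging used an Agilent G2565CA scanner at 2-µm resolution. Binding signal is the background-corrected, normalized gProcessedSignal from Agilent software.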
In the case of “CGACCTTTGCTCCCGACTCTGAGGCTCCATGCCTAGGGAGATTAGAGTATCGGTCGA”, the binding signal was 4.94 log2 normalized intensity.
For “TCTGATACATTGGACAACTGTACTTTGGACGCCTAGGGAGATTAGAGTATCGGTCGA” the value was 7.2 log2 normalized intensity; for “AGCAGTCCCTTCCCCCCTCCTCATTGAGAGGCCTAGGGAGATTAGAGTATCGGTCGA”, 4.37 log2 normalized intensity; for “CCACTCTTTTTTAGACTTTGACCTCCATATGCCTAGGGAGATTAGAGTATCGGTCGA”, 7.61 log2 normalized intensity.
For “CCTGTCCAAAGGTCATCTGTCACTCTAGATGCCTAGGGAGATTAGAGTATCGGTCGA” the value was 5.47 log2 normalized intensity; for “GTCTGACCAACCTGTCCAAAGGTCATCTGTGCCTAGGGAGATTAGAGTATCGGTCGA”, 7.04 log2 normalized intensity.
For “TCCCTCTGCTCCCCTGGCCTCACCCTTGTCGCCTAGGGAGATTAGAGTATCGGTCGA” the value was 2.72 log2 normalized intensity.
With “CCAAAGTCCAAAGTCCAGTCTTATCTGAGAGCCTAGGGAGATTAGAGTATCGGTCGA”, the binding signal came out at 7.12 log2 normalized intensity.
For “AGAGCACAACCTTTGGCCGTGCATGCTTGGGCCTAGGGAGATTAGAGTATCGGTCGA” the value was 1.84 log2 normalized intensity.
With “TCACTGTAACCTTTGCCCCCCAAGTTGAAGGCCTAGGGAGATTAGAGTATCGGTCGA”, the binding signal was found to be 6.72 log2 normalized intensity.
For “CCCTTTGCACATGCCCCTCCCAGGGACACAGCCTAGGGAGATTAGAGTATCGGTCGA” the value was 3.12 log2 normalized intensity; for “GTGGACTTTGCCTGCCCATCCCGTGGACTCGCCTAGGGAGATTAGAGTATCGGTCGA”, 3.88 log2 normalized intensity; for “TGTCACACTGGCCTTTGCCCTCGCTGGCGGGCCTAGGGAGATTAGAGTATCGGTCGA”, 4.25 log2 normalized intensity.
For “CATGAAGGTCTCCTTGACTTCAAAGGCATTGCCTAGGGAGATTAGAGTATCGGTCGA” the value was 0.693 log2 normalized intensity; for “ACTTTGACCTTGTTTTCAATGACTACCTGTGCCTAGGGAGATTAGAGTATCGGTCGA”, 1.84 log2 normalized intensity.
For “CCTTTGAGGAGGCCTTTCCTGACCCCTCCTGCCTAGGGAGATTAGAGTATCGGTCGA” the value was 4.34 log2 normalized intensity.
Turning to “GTCAAACCTTTGACCCTTTATAATCCCCTAGCCTAGGGAGATTAGAGTATCGGTCGA”, the binding signal was 4.25 log2 normalized intensity.
With “GGGGGTAAAGTGGATTGCTGGCCTTTTATCGCCTAGGGAGATTAGAGTATCGGTCGA”, the binding signal came to 0.814 log2 normalized intensity.
As to “CAGTGGTAACCACAGTACTGTCTTTTTGCCGCCTAGGGAGATTAGAGTATCGGTCGA”, the binding signal came to -0.854 log2 normalized intensity.
For “ATGAAGATATATTCCTTCAGGAAGGCCTGTGCCTAGGGAGATTAGAGTATCGGTCGA” the value was 0.708 log2 normalized intensity.
For “TAACCCTACAGTCCTGCCACATCCCCCACAGCCTAGGGAGATTAGAGTATCGGTCGA” the value was 4.26 log2 normalized intensity; for “TATCAGTGTTGACCTCTGGACCTCATCTTCGCCTAGGGAGATTAGAGTATCGGTCGA”, 5.36 log2 normalized intensity.
As to “AAGGTGTATGTGGACTTTCAACTGCAGGGGGCCTAGGGAGATTAGAGTATCGGTCGA”, the binding signal is 3.47 log2 normalized intensity.
Take “CAGTTTGGACTTTGATCCTGATGACTGCAGGCCTAGGGAGATTAGAGTATCGGTCGA”: the binding signal was determined as 7.49 log2 normalized intensity.
For the sequence “TTTGAAAGAAAGAGACCTTTACCCTGACCTGCCTAGGGAGATTAGAGTATCGGTCGA”, the binding signal is 3.55 log2 normalized intensity.
For “CATAGCAAGAGTGACCTTTGCTCCAGTTCCGCCTAGGGAGATTAGAGTATCGGTCGA” the value was 7.45 log2 normalized intensity.
With “TCACCATATCCCTGAGAGGCCAGTTTGACCGCCTAGGGAGATTAGAGTATCGGTCGA”, the binding signal is 2.83 log2 normalized intensity.
As to “TTGTTTTTGCTTGGAATGCCCTTATCTCATGCCTAGGGAGATTAGAGTATCGGTCGA”, the binding signal was 2.32 log2 normalized intensity.
For “CCTATATAGTTGAGATTGTAACCGTAAATGGCCTAGGGAGATTAGAGTATCGGTCGA” the value was 1.55 log2 normalized intensity.
For “CTATCTCAGATAGCTTTAGCCGGACTTTGTGCCTAGGGAGATTAGAGTATCGGTCGA” the value was 5.18 log2 normalized intensity.
For “GAGCTCAGTCACAGCAGTGGACTTTGACCTGCCTAGGGAGATTAGAGTATCGGTCGA” the value was 11.2 log2 normalized intensity; for “GCCCCTGGCTGGGCCCTGACCTCAAGTGACGCCTAGGGAGATTAGAGTATCGGTCGA”, 1.91 log2 normalized intensity.
For the sequence “TATCCAATAAAACACTATCTTCTTTCAGTGGCCTAGGGAGATTAGAGTATCGGTCGA”, the binding signal was 0.883 log2 normalized intensity.
“CCTGAGGTGTGAGAGGGCAAAGGTCACAGCGCCTAGGGAGATTAGAGTATCGGTCGA”: the binding signal was 8.02 log2 normalized intensity.
For “GTGAGGGAGGAGACTTTGACCTCTGCTAGGGCCTAGGGAGATTAGAGTATCGGTCGA” the value was 5.43 log2 normalized intensity.
Consider “TCCTTCAGCGTGAACTTTGACATGAGAGAAGCCTAGGGAGATTAGAGTATCGGTCGA”, for which the binding signal was found to be 3.66 log2 normalized intensity.
For “TCACCAGGATGGGCCATGACCTTTACCCCCGCCTAGGGAGATTAGAGTATCGGTCGA”, the binding signal amounted to 9.28 log2 normalized intensity.
For “ATGACTCCAAAGTTCAAACTCTGAAAGCACGCCTAGGGAGATTAGAGTATCGGTCGA” the value was 2.34 log2 normalized intensity.
For “TGAACAATTGATTTATAGCCTTTTTGCCCAGCCTAGGGAGATTAGAGTATCGGTCGA” the value was 1.29 log2 normalized intensity; for “TGAAGCGACCCCTCGAGGCAACCTTTGACCGCCTAGGGAGATTAGAGTATCGGTCGA”, 8.54 log2 normalized intensity.
For “ATAAGTTTTCTCATAAAACACCCACCTTGTGCCTAGGGAGATTAGAGTATCGGTCGA” the value was -0.452 log2 normalized intensity; for “AAGACTTCCTGGCCTCTCTGCAAATTTGCCGCCTAGGGAGATTAGAGTATCGGTCGA”, -0.993 log2 normalized intensity.
